Mtb FBA inh: Mtb FBA enzyme inhibitors, primary screen, biochemical, fluorescence, strain H37Rv | Fructose-bisphosphate aldolase (Mycobacterium tuberculosis (strain ATCC 25618 / H37Rv)), … | purified M. tuberculosis FBA, fluorescence read-out | inhibition, % at 1 µM | 360,000 compounds, 2.3% hits; in the data active means inhibition above about 27%;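 further: 0% = vehicle and 100% = reference inhibitor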
Anthrax LF inh2: Bacillus anthracis LF protease inhibitors, primary screen, biochemical, multiplex microsphere, MLPCN library | 360,000 compounds, 0.12% hits | inhibition, % at 10 µM | AID 588501, 2011 | multiplex microsphere protease cleavage assay | Lethal factor (Bacillus anthracis), P15917; further: plate controls were buffer without enzyme for full effect and enzyme alone for no effect
Target sequence (P15917 whole entry, looked up): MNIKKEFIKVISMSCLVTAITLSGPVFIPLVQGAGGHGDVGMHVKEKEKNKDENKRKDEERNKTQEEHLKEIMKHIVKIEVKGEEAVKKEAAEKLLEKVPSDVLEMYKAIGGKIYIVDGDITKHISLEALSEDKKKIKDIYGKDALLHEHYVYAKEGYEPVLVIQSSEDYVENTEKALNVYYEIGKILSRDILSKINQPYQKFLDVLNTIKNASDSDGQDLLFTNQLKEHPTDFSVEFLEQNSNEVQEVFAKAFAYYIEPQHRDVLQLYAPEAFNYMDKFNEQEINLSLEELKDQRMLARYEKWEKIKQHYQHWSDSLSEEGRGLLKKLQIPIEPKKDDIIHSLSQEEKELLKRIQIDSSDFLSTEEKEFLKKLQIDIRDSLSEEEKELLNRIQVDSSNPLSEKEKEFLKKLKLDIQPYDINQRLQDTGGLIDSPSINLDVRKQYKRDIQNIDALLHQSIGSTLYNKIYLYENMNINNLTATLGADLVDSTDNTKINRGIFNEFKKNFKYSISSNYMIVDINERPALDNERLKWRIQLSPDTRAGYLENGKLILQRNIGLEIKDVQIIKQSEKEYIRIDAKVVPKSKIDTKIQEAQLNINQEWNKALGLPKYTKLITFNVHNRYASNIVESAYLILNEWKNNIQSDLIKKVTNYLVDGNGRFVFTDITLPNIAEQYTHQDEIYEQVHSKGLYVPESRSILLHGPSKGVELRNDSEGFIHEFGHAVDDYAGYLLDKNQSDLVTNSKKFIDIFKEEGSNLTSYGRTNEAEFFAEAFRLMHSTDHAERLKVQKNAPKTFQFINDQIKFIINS
GDH-TPI inh: GDH-TPI coupling enzyme inhibitors, primary screen, artefact control for M. tuberculosis FBA inhibitor project, biochemical, absorbance, full deck. GDH-TPI coupled enzyme counterscreen, NADH absorbance. inhibition, % at 4.8 µM. 360,000 compounds, 1.2% hits. AID 588335, 2011; in the data active means inhibition above about 30%;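 further: 0% = DMSO wells and 100% = wells lacking the enzyme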
Autofluor counter: flagged as autofluorescent in microsphere protease counterscreen. compound autofluorescence counterscreen, microsphere flow cytometry; stronger effect = higher value. 360,000 compounds, 3.1% hits. AID 624483. fluorescence intensity (test concentration not listed); in the data active means fluorescence intensity above about 16000; inconclusive means no clear call, values can overlap the other calls
BoNT-F LC inh: BoNT/F light chain protease inhibitors, primary screen, biochemical, flow cytometry, MLPCN library. Botulinum neurotoxin type F light chain protease (Clostridium botulinum). Multiplex microsphere protease cleavage assay. inhibition, % at 10 µM. 360,000 compounds, 0.22% hits; in the data active means inhibition above about 35%, passing the limit was not always enough; inconclusive means no clear call, values can overlap the other calls; further: plate controls were buffer without enzyme for full effect and enzyme alone for no effect
BoNT-A LC inh2: BoNT/A light chain protease inhibitors, primary screen, biochemical, flow cytometry, MLPCN library; multiplex microsphere protease substrate cleavage; inhibition, % at 10 µM; AID 588499, 2011; 360,000 compounds, 0.17% hits; further: plate controls were buffer without enzyme for full effect and enzyme alone for no effect
An asterisk follows results filed as active. Shown are actives, neighbours in structure and some others; about 6.7% of the full set was active somewhere. Unless noted, no stated cut-off is given here; in the data, active means inhibition above about 30%; inconclusive means no clear call, values can overlap the other calls; inactive means below that.

CCc1[nH]nc(C(=O)N2CCCC(C(=O)c3cccc(OC(C)C)c3)C2)c1C (stereo not drawn) was read as Mtb FBA inh 164*, Anthrax LF inh2 -3, GDH-TPI inh -4, Autofluor counter 5820, BoNT-F LC inh 2 and BoNT-A LC inh2 -1.
Screening C=CCC(NCc1ccccc1)c1ccccc1 (stereo not drawn) returned Mtb FBA inh 3, Anthrax LF inh2 -2, GDH-TPI inh 6, Autofluor counter 2142, BoNT-F LC inh 2 and BoNT-A LC inh2 1.
For COc1ccccc1C/C(N)=N/OC(=O)COc1cccc2ccccc12 the results were Mtb FBA inh -3, Anthrax LF inh2 -12, GDH-TPI inh -4, Autofluor counter 21885*, BoNT-F LC inh 1 and BoNT-A LC inh2 4.
`CC(C)C(OC(=O)/C=C/c1ccc2c(c1)OCO2)C(=O)NC(N)=O` (stereo not drawn) gave Mtb FBA inh 14, Anthrax LF inh2 1, GDH-TPI inh 41*, Autofluor counter 4624, BoNT-F LC inh 1 and BoNT-A LC inh2 0.
Screening COc1cc(OC)c2c(=O)c(OC)c(-c3ccc(OC)c(OC)c3)oc2c1 returned Mtb FBA inh 103*, Anthrax LF inh2 0, GDH-TPI inh 22, Autofluor counter 5525, BoNT-F LC inh 1 and BoNT-A LC inh2 1.
Screening CCSc1ccccc1C(=O)NCc1ccco1 returned Mtb FBA inh 0, Anthrax LF inh2 -3, GDH-TPI inh 8, Autofluor counter 24013*, BoNT-F LC inh -3 and BoNT-A LC inh2 -2.
Cc1ccc(S(=O)(=O)NCC(=O)NC2CCCCCC2)cc1 was read as Mtb FBA inh -1, Anthrax LF inh2 2, GDH-TPI inh 4, Autofluor counter 4330, BoNT-F LC inh -2 and BoNT-A LC inh2 0.
`COc1cc(-c2cc(=O)c3ccccc3o2)ccc1O` gave Mtb FBA inh -3, Anthrax LF inh2 -8, GDH-TPI inh 23, Autofluor counter 4398, BoNT-F LC inh 1 and BoNT-A LC inh2 1.
Nc1nonc1C(=O)NCCN=Cc1cc(Cc2ccccc2)cc(Br)c1O was read as Mtb FBA inh -4, Anthrax LF inh2 -1, GDH-TPI inh 15, Autofluor counter 17444*, BoNT-F LC inh -7 and BoNT-A LC inh2 -4.
Screening COc1ccc(C2=NN(C(=O)c3cccs3)C(c3ccccc3OC)C2)cc1OC (stereo not drawn) returned Mtb FBA inh 3, Anthrax LF inh2 -10, GDH-TPI inh 34*, Autofluor counter 5181, BoNT-F LC inh -12 and BoNT-A LC inh2 -3.
For CC(C)c1nc(SCC(=O)N2CCCC2)c2ccccc2n1 the results were Mtb FBA inh -2, Anthrax LF inh2 0, GDH-TPI inh 12, Autofluor counter 22830*, BoNT-F LC inh 1 and BoNT-A LC inh2 inconclusive.
Screening Cc1ccc(C(=O)COC(=O)C2C3C=CC(C3)C2C(=O)OCC(=O)c2ccc(C)c(C)c2)cc1C (stereo not drawn) returned Mtb FBA inh -1, Anthrax LF inh2 -10, GDH-TPI inh 2, Autofluor counter 22921*, BoNT-F LC inh -4 and BoNT-A LC inh2 inconclusive.
CN(C)c1ccc(Cc2ccc(N(C)C)cc2)cc1 was read as Mtb FBA inh 7, Anthrax LF inh2 3, GDH-TPI inh -3, Autofluor counter 3715, BoNT-F LC inh -9 and BoNT-A LC inh2 -1.
`Cc1nnc(SCC(=O)N2c3ccccc3Sc3ccccc32)n1N` gave Mtb FBA inh -2, Anthrax LF inh2 -1, GDH-TPI inh 5, Autofluor counter 11316, BoNT-F LC inh 6 and BoNT-A LC inh2 0.
For O=C(CSCc1n[nH]c(=O)[nH]1)NCCOc1cccc(Oc2ccccc2)c1 the results were Mtb FBA inh -1, Anthrax LF inh2 1, GDH-TPI inh 2, Autofluor counter 19843*, BoNT-F LC inh -4 and BoNT-A LC inh2 -1.
`O=C(NCc1ccc2c(c1)OCO2)c1ccc(-n2cnnn2)cc1` gave Mtb FBA inh 0, Anthrax LF inh2 1, GDH-TPI inh 2, Autofluor counter 16294*, BoNT-F LC inh 0 and BoNT-A LC inh2 inconclusive.
For O=C(NCC1CCCO1)c1ccccc1 (stereo not drawn) the results were Mtb FBA inh -6, Anthrax LF inh2 -1, GDH-TPI inh -2, Autofluor counter 4142, BoNT-F LC inh 2 and BoNT-A LC inh2 0.
O=C(O)c1cccc(N2C(=O)c3cccnc3C2=O)c1 was read as Mtb FBA inh -3, Anthrax LF inh2 -4, GDH-TPI inh 14, Autofluor counter 23303*, BoNT-F LC inh -4 and BoNT-A LC inh2 inconclusive.
For Cn1c(NCCc2ccccc2)cc(=O)n(C)c1=O the results were Mtb FBA inh 4, Anthrax LF inh2 4, GDH-TPI inh -3, Autofluor counter 2925, BoNT-F LC inh 0 and BoNT-A LC inh2 0.
Screening Cc1cc(SCC(=O)c2cccs2)n2nc(C)c(-c3ccc(Cl)cc3)c2n1 returned Mtb FBA inh 1, Anthrax LF inh2 -1, GDH-TPI inh 12, Autofluor counter 1987, BoNT-F LC inh -3 and BoNT-A LC inh2 -1.
Screening O=C(CCN1CCOCC1)c1ccccc1 returned Mtb FBA inh 2, Anthrax LF inh2 0, GDH-TPI inh 8, Autofluor counter 6935, BoNT-F LC inh -10 and BoNT-A LC inh2 0.
Screening O=C(NCc1cccnc1)C1CCCN(Cc2cnn(-c3ccccc3)c2-n2cccc2)C1 (stereo not drawn) returned Mtb FBA inh -1, Anthrax LF inh2 0, GDH-TPI inh -6, Autofluor counter 23887*, BoNT-F LC inh -5 and BoNT-A LC inh2 -2.
`COc1ccc(NC(=O)C2CC(c3ccc(Cl)cc3)=NO2)cc1OC` (stereo not drawn) gave Mtb FBA inh 4, Anthrax LF inh2 6, GDH-TPI inh -6, Autofluor counter 4070, BoNT-F LC inh -18 and BoNT-A LC inh2 1.
COc1ccc(S(=O)(=O)Nc2ccccc2C(=O)N2CCOCC2)cc1OC was read as Mtb FBA inh -3, Anthrax LF inh2 -3, GDH-TPI inh -2, Autofluor counter 5290, BoNT-F LC inh 2 and BoNT-A LC inh2 0.
For O=C1OCCC1Sc1nnc(-c2ccco2)o1 (stereo not drawn) the results were Mtb FBA inh 5, Anthrax LF inh2 -2, GDH-TPI inh -5, Autofluor counter 5889, BoNT-F LC inh -5 and BoNT-A LC inh2 0.
For Cc1cc2cc3c(cc2nc1SCC(=O)N1CCCC1)OCCO3 the results were Mtb FBA inh 6, Anthrax LF inh2 -2, GDH-TPI inh 14, Autofluor counter 5502, BoNT-F LC inh 1 and BoNT-A LC inh2 2.
Cc1ccc(NC(=O)CSc2nnc(CNC(=O)c3c(F)cccc3Cl)o2)cc1 was read as Mtb FBA inh 3, Anthrax LF inh2 -1, GDH-TPI inh 0, Autofluor counter 3146, BoNT-F LC inh 12 and BoNT-A LC inh2 0.
`CCc1cc2c3c(c(=O)oc2cc1O)CCCC3` gave Mtb FBA inh active, Anthrax LF inh2 0, GDH-TPI inh 13, Autofluor counter 4045, BoNT-F LC inh 3 and BoNT-A LC inh2 0.
c1ccc2c(C[C@@H]3CNCCN3CCCCC3CCCCC3)cccc2c1 was read as Mtb FBA inh -2, Anthrax LF inh2 -14, GDH-TPI inh -9, Autofluor counter 4539, BoNT-F LC inh -31 and BoNT-A LC inh2 -1.
